In all, about 52,000 compounds went through this assay and about 1,700 (3.3%) were called active. For the sample, actives were picked, then their nearest neighbours and some compounds at random. A number with no mark means an inactive call. Rule as the data show it: active = survival mostly below about 52% (no sharp cut-off); inactive = mostly above about 56%.
What follows are compounds tested on Wild type (assay: growth inhibition of S. aureus wild type versus tarO mutant, primary screen, teichoic acid synthesis inhibitors, RN4220, OD600 (AID 463173)). Conditions: S. aureus RN4220 wild type/DeltatarO growth, OD600, 18 h, hits give low values, screened at 18.75 µg/mL (by protocol).

| SMILES | survival |
| --- | --- |
| CCOc1ccc(OCC)c(Nc2cc(C)nc3nc(-c4ccco4)nn23)c1 | -1% (active) |
| CCOC(=O)c1ccc(N=C2NC(=O)/C(=C/c3ccc(N4CCOCC4)cc3)S2)cc1 | 107% |
| CCOC(=O)c1scc(-c2ccc(C)cc2)c1S(=O)(=O)Nc1ccc(F)c(F)c1 | 72% |
| CCCCNC(=O)c1c(C)oc2ncn(CC(C)C)c(=O)c12 | 1% (active) |
| COc1ccc(CNC(=O)Cc2c(C)c3cc4c(C)coc4cc3oc2=O)cc1 | 88% |
| Cc1ccc(S(=O)(=O)N2CCN(Cc3ccccc3Cl)CC2)cc1 | 19% (active) |
| Cc1ccc(NC(=O)N2CCC(n3c(C)nc4cccnc43)CC2)c(Cl)c1 | 71% |
| Cc1c(C(N)=O)sc2ncn(Cc3ccccc3)c(=O)c12 | 112% |
| O=C(c1ccccc1)n1nc(-c2ccccc2)nc1NCc1ccc(F)cc1 | -4% (active) |
| COc1ccc(OC)c(CNCc2c(C(=O)O)n(Cc3ccccc3)c3cc(OC)ccc23)c1 | 84% |
| CCN(CC)c1ccc(CN(C(=O)c2cc(=O)c3ccccc3o2)C2CCS(=O)(=O)C2)cc1 (centres undefined) | 76% |
| Cc1ccccc1OCCCCn1c(CCNC(=O)C(C)(C)C)nc2ccccc21 | 65% |
| CC(=O)Nc1ccc(NC(=O)C2CCN(c3c(NC(C)=O)c(C)nn3-c3ccccc3)CC2)cc1 | 63% |
| COc1ccccc1CNC(=O)c1c[nH]c2ccc(S(=O)(=O)Nc3cc(C)cc(C)c3)cc2c1=O | 67% |
| COC(=O)c1c(NC(=O)COc2c(C)cccc2C)sc2c1CCCC2 | 6% (active) |
| COc1ccc(NC(=O)NC(C)c2c(-n3cccc3)sc(C)c2C)cc1OC (centres undefined) | 76% |
| COc1ccc(Cc2nc3ccccc3n2Cc2ccccc2F)cc1 | 23% (active) |
| Cc1ccc(-n2ncc3c(Nc4cccc(C)c4C)ncnc32)cc1 | 78% |
| CC(C)(C)NC(=O)C1CC(=O)OC1(C)C (centres undefined) | 107% |
| CC1CCCCN1C(=O)CSc1n[nH]c(-c2ccccc2Cl)n1 (centres undefined) | 72% |

| SMILES | survival |
| --- | --- |
| COc1ccc(NC(=O)CSc2c3c(nc4ccc(Cl)cc24)CCCC3)cc1Cl | 75% |
| Cc1ccc(S(=O)(=O)c2c(O)cc(C)c(NS(=O)(=O)c3ccc(Cl)cc3)c2C)cc1 | 105% |
| COC(=O)c1scc(-c2ccc(C)cc2)c1S(=O)(=O)N1CCN(c2cccc(OC)c2)CC1 | 53% |
| CC(C)OC(=O)Cn1c(C2CC2)nc2ccccc2c1=O | 115% |
| COCCCN1C(=O)c2[nH]nc(-c3cc(C)ccc3O)c2C1c1ccc(F)cc1 (centres undefined) | 92% |
| O=C(c1cnc(N2CCCCC2)c2ccccc12)N1CCN(c2cccc(Cl)c2)CC1 | 68% |
| COc1ccc(CCNc2nccn(-c3ccc(C)c(C)c3)c2=O)cc1OC | 83% |
| COc1ccccc1-c1nnc(SCC(=O)c2ccc(Cl)cc2)n1-c1ccccc1 | 0% (active) |
| Cc1ccc(S(=O)(=O)c2nc(-c3ccccc3)oc2N2CCCCCC2)cc1 | 6% (active) |
| CN(CC(=O)NCc1ccccc1)S(=O)(=O)c1ccc2[nH]c3c(c2c1)CCCC3 | 72% |
| COc1cc(OC)c(Nc2nc3ccccc3c3nncn23)cc1Cl | 136% |
| O=C(Nc1ccc(C(=O)N2CCN(c3cccc(Cl)c3)CC2)cc1)c1nsc2ccccc12 | 63% |
| CNC(=O)c1c[nH]c2ccc(S(=O)(=O)Nc3cccc(Cl)c3C)cc2c1=O | 82% |
| CCOC(=O)c1c(NC(=O)CS(=O)(=O)c2ccc(C)cc2)sc2c1CCCCC2 | 87% |
| O=S(=O)(NCCc1cn2ccsc2n1)c1ccc(Cl)cc1 | 129% |
| CCc1ccc(C(=O)c2cn(Cc3ccccc3)c3cc(OC)c(OC)cc3c2=O)cc1 | 97% |
| CC(C)Sc1ncc(Cl)c(C(=O)Nc2ccc(S(=O)(=O)N(C)c3ccccc3)cc2)n1 | 78% |
| Cc1cccc(NC(=O)c2ccccc2)n1 | 107% |
| CCc1cccc(C)c1NC(=O)c1cc(C)nc2c1c(C)nn2-c1cccc(Cl)c1C | 78% |
| Clc1ccc2nc(-c3ccc(Br)o3)c(Nc3ccc4c(c3)OCCO4)n2c1 | 93% |

| SMILES | survival |
| --- | --- |
| O=C1CCCC2=C1C(c1ccc3c(c1)OCO3)c1c([nH]c(=O)[nH]c1=O)N2 (centres undefined) | 111% |
| CCc1ccccc1NC(=O)C(CC)Oc1ccccc1-c1nnc(-c2ccccc2)o1 (centres undefined) | 0% (active) |
| CN(C)c1ccc(NC(=O)CN2C(=O)c3ccccc3Sc3ccc(C(=O)N4CCCC4)cc32)cc1 | -4% (active) |
| CCOC(=O)c1cc2oc(C)cc2n1CCCN1C(=O)c2ccccc2C1=O | -1% (active) |
| COc1ccc(NC(=O)N(Cc2ccco2)C2CCN(C(C)=O)CC2)c(OC)c1 | 85% |
| COc1ccc(F)cc1S(=O)(=O)NCCc1sc2nc(-c3ccc(F)cc3)nn2c1C | 57% |
| CCOC(=O)C1CCN(c2c(C(=O)c3ccc(OC)cc3)cnc3ccccc23)CC1 | 125% |
| COc1ccc(NC(=O)c2ccc(-c3cccc(Cl)c3C)o2)cc1 | 44% |
| CCC(=O)C1=C(c2ccccc2)N(C(=O)CC)n2c(nnc2C2CCCCC2)S1 | 14% (active) |
| CCc1ccccc1NC(=O)Nc1ccc2snnc2c1 | 82% |
| CCCn1c2ccccc2c2cnn(CC(=O)NCCCOC(C)C)c(=O)c21 | -6% (active) |
| CCc1ccccc1NC(=O)Cn1nc(C(F)(F)F)c2c1CCC2 | 74% |
| CCc1ccc(C2c3c(-c4ccccc4O)n[nH]c3C(=O)N2Cc2cccnc2)cc1 (centres undefined) | 71% |
| Cc1ccc(Cl)cc1NC(c1ccc(F)cc1)c1nnc(-c2ccccc2)o1 (centres undefined) | 117% |
| COc1cc(NC(=O)CN(c2cc(C)cc(C)c2)S(=O)(=O)c2c(C)[nH]c(=O)[nH]c2=O)cc(OC)c1 | 83% |
| CCC(=O)NCc1nc2ccccc2n1Cc1ccccc1 | 106% |
| O=C(CN1CCCN(Cc2ccccc2Cl)S1(=O)=O)NCc1ccccc1 | 78% |
| CC1CCN(c2nc3ccc(C(=O)N4CCN(c5ccccc5)CC4)cc3s2)CC1 | 64% |
| Cc1ccc(CNc2ncnc3c2cnn3-c2ccc(C)cc2C)cc1 | 73% |
